Data published in PubChem BioAssay (NCI).
About 83,000 compounds went through this panel and 20% of them were active in at least one assay; those are over-represented in the sample as a whole.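 Results are percent growth after 48 hours of single-concentration exposure. 100 means growth as in untreated cells, lower positive values show inhibition; negative values down to -100 show cell death.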 A number with no mark means an inactive call. The source made the active and inactive calls. The calls were made as follows: active = growth percent below 10; inactive = the rest.

Key:
Assay in all cases: NCI-60 one-dose screen, 48 h (100 = growth as untreated, 0 = no growth, -100 = all killed)
Conditions in all cases: 10 µM unless noted
SK-MEL-2 melanoma = system: SK-MEL-2 melanoma
EKVX NSCLC = system: EKVX NSCLC
SN12C renal = system: SN12C renal
UO-31 renal = system: UO-31 renal
TK-10 renal = system: TK-10 renal
ACHN renal = system: ACHN renal
CAKI-1 renal = system: CAKI-1 renal
A498 renal = system: A498 renal
CCRF-CEM leukemia = system: CCRF-CEM leukemia
MOLT-4 leukemia = system: MOLT-4 leukemia

Row | Structure (SMILES) | growth (SK-MEL-2 melanoma) | growth (EKVX NSCLC) [%] | growth (SN12C renal) | growth (UO-31 renal) | growth (TK-10 renal) | growth (ACHN renal) | growth (CAKI-1 renal) | growth (A498 renal) | growth (CCRF-CEM leukemia) | growth (MOLT-4 leukemia)
1 | CCSc1nnc(NC(=O)Cc2ccc(Cl)cc2)s1 | 73.4% | 103 | 105% | 40% | 113% | 103% | 102% | 100% | 87.9% | 103%
2 | O=C(Nc1cccc(Cl)c1)c1cc([N+](=O)[O-])ccc1O | 5.35% (active) | 60.5 | 55.1% | 45.5% | 61% | 59.9% | 52.6% | 8.44% (active) | 46.4% | 35.7%
3 | Cc1cnc(NC(=O)C(Cc2ccccc2)NC(=O)c2ccccc2)s1 (stereo not given) | 43.2% | 78.5 | 76.1% | 26.7% | 79.2% | 68% | 92.4% | 92.6% | 81.3% | 40.8%
4 | C[N+](C)(C)c1ccc(CC2c3ccccc3-c3ccccc32)cc1 | 81.5% | 71.2 | 21.3% | 90.9% | 93.3% | 99.9% | 86.8% | 70.5% | 69.9% | 76.4%
5 | CCC(c1cccc(Br)c1)C(C(=O)O)c1ccc(OC)cc1 (stereo not given) | 103% | 100 | 105% | 90.9% | 107% | 107% | 93.2% | 100% | 110% | 111%
6 | Cn1c(=O)c2c(nc3n2CCN(CCc2ccc(OCCN4CCOCC4)cc2)C3)n(C)c1=O | 101% | 102 | 104% | 93.8% | 104% | 106% | 97.5% | 81.3% | 105% | 98%
7 | Nc1ccccc1C#C/C=C\C#Cc1cccc(O)c1 | 20.2% | 71.8 | 67.2% | 12.4% | 83.8% | 36.4% | 31.3% | 78.6% | 32% | 27.1%
8 | COC(=O)c1ccc2nc(-c3cc4ccccc4n3C)n(CCCCOc3cc4c(cc3OC)C(=O)N3CCC[C@H]3C=N4)c2c1 | -40.3% (active) | 10.8 | 3.64% (active) | -57.3% (active) | -17.7% (active) | -5.96% (active) | -20.7% (active) | -60.3% (active) | -35.1% (active) | 3.44% (active)
9 | CC/C=C\C/C=C\C[C@H]1C/C=C2/C(=O)C=C[C@H]2C/C=C\CCC(=O)O1 | 7.15% (active) | 18.3 | -10.2% (active) | -51.7% (active) | 2.67% (active) | -63.5% (active) | 34.1% | 77.7% | 3.86% (active) | -3.06% (active)
10 | Cc1cc(C(=O)CSc2nc3ccccc3c(=O)[nH]2)c(C)n1C | 87.9% | 94.9 | 95.4% | 38.9% | 93.1% | 107% | 95.9% | 74.6% | 87.2% | 118%
11 | COc1ccc(/C(=N\O)c2cc(OC)c(OC)c(OC)c2)c(OC)c1N | 35.1% | 47.3 | 44.4% | 50.3% | 9.72% (active) | 40.5% | 28.1% | -19.3% (active) | 12.6% | 24.1%
12 | COc1ncc(-c2ccc3ncnc(Nc4cccc(Cl)c4)c3c2)cc1N(S(C)(=O)=O)S(C)(=O)=O | 77.4% | 30 | 64.5% | 25.9% | 5.88% (active) | 22% | 26.8% | 49.6% | 86.8% | 69.9%
13 | Cc1cc(C)c2c(=O)[nH]c(SCC(=O)Nc3cccc(S(=O)(=O)N(C)C)c3)nc2n1 | 96.5% | 93.3 | 109% | 94.6% | 98.4% | 108% | 107% | 104% | 89.1% | 96.1%
